The record followed here is the supplement of paper PMC4723716.

The subject of this assay is Plasmodium falciparum NF54 gametocytes. Put plainly: viability index relative to DMSO control (fraction); higher = less gametocyte killing. The settings on record: 12.5 µM, incubation time: 72 h. An outline of the steps: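 Each stage (I–V) of P. falciparum NF54 gametocytes was incubated with compound at 12.5 µM in 384-well plates, in 40 µl of serum-containing medium at 0.50% gametocytemia and 1.25% hematocrit, for 72 hr at 37°C under low oxygen. After 5 µl of 5 µM MitoTracker Red CMXRos was added for 20 min, 5 µl from each well was moved into 40 µl of 500 nM dye in serum-free medium and imaged across three fields after 30 min. The viability index is the gametocyte particle count divided by the plate mean of the solvent-only wells.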

Setting [1] is: gametocyte stage: Stage I viability index.
Setting [2] is: gametocyte stage: Stage II viability index.
Where [3] appears, read: gametocyte stage: Stage III viability index.
The mark [4] stands for this setting: gametocyte stage: Stage IV viability index.
The mark [5] stands for this setting: gametocyte stage: Stage V viability index.

Turning to `O=C(Nc1ccc(CN2CCOCC2)cc1)c1ccc(-c2cc(Cl)ccc2Cl)o1`, the viability index by setting is: under setting [1], 0.302; under setting [2], 0.64; under setting [3], 1.15; under setting [4], 1.04; under setting [5], 1.04.

On to `c1ccc(CNc2nc(Nc3ccccc3)nc3ccccc23)cc1`, for which the viability index came out at 0.0367 under setting [1]; 0.211 under setting [2]; 0.586 under setting [3]; 0.563 under setting [4]; 0.481 under setting [5].

Compound `Oc1ccccc1CN1CCC2(CCCN(Cc3ccccc3F)C2)C1` (stereo not given) displayed a viability index under setting [1] of 0.0166; a viability index under setting [2] of 0.161; a viability index under setting [3] of 0.509; a viability index under setting [4] of 0.657; a viability index under setting [5] of 1.07.

Turning to `O=C(NCc1ccco1)C1CCN(S(=O)(=O)c2ccc(Br)cc2)CC1`, the viability index reads like this: under setting [1], 0.938; under setting [2], 0.983; under setting [3], 0.99; under setting [4], 0.824; under setting [5], 0.945.

With `CNCCCNc1ccnc2cc(Cl)ccc12`, the viability index by setting is: under setting [1], 0.0398; under setting [2], 0.291; under setting [3], 0.704; under setting [4], 0.875; under setting [5], 0.747.

Regarding `Cc1nc2ccccc2c(O)c1CC=C(Cl)Cl`, the viability index under setting [1] stood at 0.814; the viability index under setting [2] stood at 0.962; the viability index under setting [3] was found to be 0.897; the viability index under setting [4] amounted to 0.87; the viability index under setting [5] worked out at 1.06.

On to `COc1ccc(-n2ccnc2SCC(=O)Nc2cc(C)ccc2C)c(OC)c1`, for which the viability index reads like this: under setting [1], 1.07; under setting [2], 0.949; under setting [3], 0.975; under setting [4], 0.939; under setting [5], 0.989.

As for `O=C(Nc1ccc(-c2nc3ccccc3[nH]2)cc1)c1ccc(Cl)c(Cl)c1`, the viability index was found to be 0.129 under setting [1]; 0.564 under setting [2]; 0.894 under setting [3]; 0.978 under setting [4]; 0.727 under setting [5].

In turn, `COc1ccccc1CNC(=O)CCn1c(=O)[nH]c2ccccc2c1=O` returned a viability index under setting [1] of 0.867; a viability index under setting [2] of 0.898; a viability index under setting [3] of 0.912; a viability index under setting [4] of 0.951; a viability index under setting [5] of 0.912.

`CCCOCc1cc(CN2CCN(c3cccc(Cl)c3)CC2)c(O)c2ncccc12` gave a viability index under setting [1] of 0.00962; a viability index under setting [2] of 0.0225; a viability index under setting [3] of 0.0244; a viability index under setting [4] of 0.0127; a viability index under setting [5] of 0.

Turning to `COc1ccc(CNC2CCN(c3ccc(NC(=O)c4cccc(Cl)c4)cc3)CC2)cc1OC`, the viability index reads like this: under setting [1], 0.0586; under setting [2], 0.532; under setting [3], 0.652; under setting [4], 0.79; under setting [5], 0.758.

Regarding `COc1ccc(C2NCCc3c2[nH]c2ccccc32)cc1CN1CCN(c2ccc(F)cc2)CC1` (stereo not given), the viability index came out at 0.0297 under setting [1]; 0.0183 under setting [2]; 0.0204 under setting [3]; 0.0222 under setting [4]; 0.0519 under setting [5].

In the case of `COc1ccc(C(=O)Nc2ccc(Cl)cc2C(=O)Nc2ccncc2)cc1`, the viability index under setting [1] was found to be 0.0232; the viability index under setting [2] was found to be 0.557; the viability index under setting [3] came to 0.915; the viability index under setting [4] turned out to be 0.763; the viability index under setting [5] is 0.692.

As for `CN(C)CCCNc1c2ccccc2nc2ccccc12`, the viability index reads like this: under setting [1], 0.0663; under setting [2], 0.0164; under setting [3], 0.0835; under setting [4], 0.201; under setting [5], 0.231.

Take `CCCCN(CCCC)S(=O)(=O)c1ccc(NC(=O)c2ccco2)cc1`: the viability index is 0.943 under setting [1]; 0.963 under setting [2]; 0.951 under setting [3]; 0.842 under setting [4]; 0.831 under setting [5].

Consider `COc1ccccc1N1C(=N)SC(=Cc2ccc(OCc3ccccc3F)cc2)C1=O`, for which the viability index by setting is: under setting [1], 0.669; under setting [2], 0.654; under setting [3], 0.661; under setting [4], 0.563; under setting [5], 0.403.

In the case of `Cc1ccc(S(=O)(=O)c2c(COC(=O)c3cccc(C)c3)c(-c3ccccc3)nn2C)cc1`, the viability index reads like this: under setting [1], 0.982; under setting [2], 0.881; under setting [3], 0.943; under setting [4], 0.769; under setting [5], 0.922.

In the case of `OC(CNC1CCCCC1)Cn1c2ccc(I)cc2c2cc(I)ccc21` (stereo not given), the viability index reads like this: under setting [1], 0.116; under setting [2], 0.0916; under setting [3], 0.122; under setting [4], 0.168; under setting [5], 0.13.

Consider `COc1ccc(CCN2CCC(CN(C)Cc3cnn(-c4ccccc4)c3)CC2)cc1`, for which the viability index was determined as 0.203 under setting [1]; 0.496 under setting [2]; 0.508 under setting [3]; 0.498 under setting [4]; 0.418 under setting [5].

`O=C(NCC(c1ccsc1)N1CCCCCC1)c1ccc(C(F)(F)F)cc1` (stereo not given): the viability index runs as follows: under setting [1], 0.653; under setting [2], 0.881; under setting [3], 0.843; under setting [4], 0.9; under setting [5], 0.725.

As to `CN1CCN(c2ncnc3c2[nH]c2ccc(Cl)cc23)CC1`, the viability index runs as follows: under setting [1], 0.263; under setting [2], 0.577; under setting [3], 0.92; under setting [4], 1.04; under setting [5], 0.935.

In the case of `O=C(Nc1ccc(F)c(Cl)c1)Nc1ccc(Cl)c(Cl)c1`, the viability index came out at 0.0409 under setting [1]; 0.0309 under setting [2]; 0.0835 under setting [3]; 0.17 under setting [4]; 0.165 under setting [5].

Regarding `c1ccc(-c2ccc(-c3nc4ccccc4[nH]3)cc2)cc1`, the viability index runs as follows: under setting [1], 0.527; under setting [2], 0.768; under setting [3], 0.867; under setting [4], 0.784; under setting [5], 0.967.

The compound `O=C(NC1CCCCC1)C(c1cccs1)N(CCc1ccccc1)C(=O)c1ccco1` (stereo not given) showed a viability index under setting [1] of 0.98; a viability index under setting [2] of 0.838; a viability index under setting [3] of 1; a viability index under setting [4] of 1.04; a viability index under setting [5] of 0.961.

`CCOc1ccc(N2C(N)=NC(N)=NC2(C)C)cc1`: the viability index was 1.12 under setting [1]; 0.909 under setting [2]; 0.844 under setting [3]; 0.959 under setting [4]; 1.08 under setting [5].
